Experimental findings from PubChem BioAssay (EPA / NIEHS) are described below.

The term AC50 denotes the midpoint of the concentration-response curve, whichever way the signal moves.

Molecules are shown by their SMILES. Some structures have more than one record in an assay (separate samples or runs), and their calls can disagree. Active and inactive are the calls of the source. How the source made its calls: active means hit-call score of the fitted dose curve at least 0.9, where 1 is the maximum; inconclusive means response in the unintended direction; inactive means score below 0.9.

For this assay, the system named is Thyroperoxidase (TPO), gene 54314. Kind of assay: CCTE_Simmons_AUR_rTPO: CCTE's Amplex UltraRed Assay for Thyroperoxidase (TPO) Inhibition, Simmons Lab (AID 2283662).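 On AC50: potency for loss of signal meaning inhibition of peroxidase activity.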 On the procedure:
CCTE_Simmons_AUR_rTPO is a biochemical, single-readout assay that uses microsomes from rat thyroid gland in a tissue-based cell-free assay. Measurements were taken 0.5 hour after chemical dosing in a 384-well plate.CCTE_Simmons_AUR_rTPO is the assay component measured from the CCTE_Simmons_AUR_rTPO assay. It is designed to make measurements of thyroperoxidase (TPO) activity as detected with fluorescence intensity signals using the Amplex UltraRed technology as a form of enzyme activity reporter.Data from the assay component CCTE_Simmons_AUR_rTPO was analyzed at the endpoint, CCTE_Simmons_AUR_rTPO, in the positive analysis fitting direction relative to DMSO as the negative control and baseline of activity. Using a type of enzyme reporter, the Amplex UltraRed assay, loss-of-signal activity can be used to understand decreased peroxidase activity in the presence of excess […]. To generalize the intended target to other relatable targets, this assay endpoint is annotated to the oxidoreductase intended target family, where the subfamily is peroxidase.
As described previously (Paul et al., 2014), the AUR substrate was repurposed to detect peroxidase (ie, TPO) activity in the presence of excess H2O2 for the AUR-TPO assay. The reaction profile for the 384-well format AUR-TPO assay is scaled to an 80 ul assay volume containing 25 uM AUR, 300 uM H2O2, and 5 ug microsomal protein in 200 mM phosphate buffer. The assay concentration of thyroid microsomal protein was approximately […]. First, rat microsomes containing TPO and diluent 200mM potassium phosphate buffer were added to opaque, black 384-well plates (Greiner, BioExpress; Kaysville, Utah) using an automated liquid handler (BioTek MicroFlo; Winooski, Vermont) with a plastic 5 ul tubing cassette. Similarly, AUR was added next by automated liquid handling. Test compounds were administered using a HDRT as described earlier to achieve a 0.5% final DMSO concentration. Finally, H2O2 (300 uM, final concentration) was then added by the BioTek MicroFlo to initiate the reaction. Microplates were incubated at 37C in the dark for 30min. Plates were then shaken on a fluorescence plate reader (FLUOStar Optima, BMG LabTech; GmbH, Germany), and endpoint fluorescence (top read) was measured using 10 flashes per well at 544/590nm excitation/emission. Three biological replicates of technical singles were run for every chemical concentration tested. A titrated range of MMI served as a positive control for TPO inhibition on each plate of the AUR-TPO screening campaign. Test chemicals were administered as a titrated series of 8 concentrations from 5 nM up to 87.5 uM [final] for 30 minutes prior to single endpoint detection. Dimethylsulfoxide [DMSO] was used as the vehicle control. Methimazole [MMI] was used as the positive control and was administered as a titrated series of 8 concentrations from 1 nM up to 271 uM [final].
`CC(C)(c1cc(Br)c(O)c(Br)c1)c1cc(Br)c(O)c(Br)c1`: the AC50 is 18.5 µM (active).

As for `O=C(Nc1ccc(Cl)cc1)Nc1ccc(Cl)c(Cl)c1`, the AC50 was 18.9 µM (active).

In the case of `CO[C@H]1/C=C/O[C@@]2(C)Oc3c(C)c(O)c4c(O)c(c(/C=N/N5CCN(C)CC5)c(O)c4c3C2=O)NC(=O)/C(C)=C\C=C\[C@H](C)[C@H](O)[C@@H](C)[C@@H](O)[C@@H](C)[C@H](OC(C)=O)[C@@H]1C`, the AC50 was 3.3 µM (active).

Turning to `CCCCCCCCOC(=O)c1cc(O)c(O)c(O)c1`, the AC50 was 0.921 µM (active).

As to `COc1cc(C(=O)NC2CCN(C)CC2)ccc1Nc1ncc2c(n1)N(C1CCCC1)CC(F)(F)C(=O)N2C`, the AC50 was 40.7 µM (active).

`CCCCCc1ccc(N)cc1`: the AC50 was 0.0637 µM (active).

For `CN(C)c1ccc(C(=C2C=CC(=[N+](C)C)C=C2)c2ccc(N(C)C)cc2)cc1`, the AC50 is 15.9 µM (active).

Consider `O=C1CCC(C2CCCCC2)CC1`, for which the outcome was inactive.

Take `CC/C(=C(/CC)c1ccc(O)cc1)c1ccc(O)cc1`: the AC50 was 5.22 µM (active).

With `Oc1ccc2ccccc2c1`, the AC50 was 3.13 µM (active).

Consider `CCCOC(=O)c1cc(O)c(O)c(O)c1`, for which the AC50 is 0.772 µM (active).

In the case of `Cc1c2ccccc2c(C)c2c1ccc1ccccc12`, the result was inactive.

Turning to `Oc1ccccc1`, the compound was classed as inactive and the AC50 is 23.6 µM (active).

In the case of `CCOC(=O)O[C@H](C)OC(=O)c1ccc2c(c1)cc(C(=O)NC1CCN(C(C)C)CC1)n2Cc1cc(-c2ccc(Cl)s2)on1`, the AC50 was 9.93 µM (active).

With `OC12N=C(c3ccccc3)SC1Cc1cc(Cl)ccc12` (stereo unspecified), the AC50 was 13 µM (active).

For `NCc1cccc(C2CCN(C(=O)c3ccc(C#Cc4ccccc4F)o3)CC2)c1`, the result was inactive.

As to `CC(C)(C)c1csc(-c2cc3cc(OCc4ccccc4CC(=O)O)ccc3o2)n1`, the AC50 was 43.8 µM (active).

On to `O=C1O[C@H]([C@@H](O)CO)C(O)=C1O`, for which the AC50 is 43.8 µM (active).

Take `O=C(O)Cc1cc(I)c(Oc2ccc(O)c(I)c2)c(I)c1`: the AC50 was 0.32 µM (active).

With `CCN(Cc1cccc(S(=O)(=O)O)c1)c1ccc(C(=C2C=CC(=[N+](CC)Cc3cccc(S(=O)(=O)O)c3)C=C2)c2ccccc2S(=O)(=O)[O-])cc1`, the AC50 is 19.2 µM (active).

As to `C[C@]12CC[C@@H]3c4ccc(O)cc4CC[C@H]3[C@@H]1CC[C@H]2O`, the AC50 is 4.06 µM (active).

With `O=c1c(-c2ccc(O)cc2)coc2cc(O)cc(O)c12`, the AC50 was 3.6 µM (active).

With `CC(C)(C)c1cc(/C=C2\SC(N)=NC2=O)cc(C(C)(C)C)c1O`, the AC50 was 5.18 µM (active).

On to `CN(C[C@@H](CC[N+]12CCC(C3CCCCC3)(CC1)CC2)c1ccc(Cl)c(Cl)c1)C(=O)c1cc(C(F)(F)F)cc(C(F)(F)F)c1`, for which the AC50 is 43.8 µM (active).

Regarding `CC(=O)N1CCN(c2ccc(OC[C@H]3CO[C@](Cn4ccnc4)(c4ccc(Cl)cc4Cl)O3)cc2)CC1`, the AC50 is 19.2 µM (active).
